ALR H2O2 inh: inhibitors of human sulfhydryl oxidase ALR. hit rate 3.8% among 290,000. inhibition, % (no concentration beside the values). purified ALR, DTT oxidation, H2O2 HRP-luminol luminescence;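 active means mean replicate inhibition above about 79%, with every replicate also reaching it, limit read from the data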
Target sequence (P55789 whole entry, looked up): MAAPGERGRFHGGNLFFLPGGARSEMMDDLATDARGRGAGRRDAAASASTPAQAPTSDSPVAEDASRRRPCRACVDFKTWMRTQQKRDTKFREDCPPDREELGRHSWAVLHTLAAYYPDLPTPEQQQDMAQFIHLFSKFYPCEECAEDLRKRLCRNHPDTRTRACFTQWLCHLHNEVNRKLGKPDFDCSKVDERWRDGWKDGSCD
rCAG binder: molecules binding r(CAG) RNA repeats | hit rate 1.3% among 370,000 | r(CAG) RNA repeat, TO-PRO-1 dye displacement fluorescence | AID 651821 | inhibition, % at 3 µM;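 active means inhibition above the plate cutoff, the mean of all test compounds on that plate plus 3 SD, cut at about 35% in these data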;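 further: 0% = DMSO alone and 100% = 100 µM mitoxantrone as full dye displacement; higher means more dye released from RNA so lower well fluorescence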
ABHD5-PLIN5 inh: ABHD5-PLIN5 protein interaction inhibition; Q00G26+Q8WTS1; AID 602281; inhibition, % at 4 µM; hit rate 0.78% among 360,000; Split G. princeps luciferase complementation, luminescence, 4 h;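 active means inhibition above the mean inhibition across every tested compound plus 3 SD, cut at about 22% in these data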;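 further: 0% = DMSO only wells and the 100% control is not disclosed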
LANA-H2A inh: blocks KSHV LANA binding to histone H2A/H2B. hit rate 0.6% among 320,000. Q9QR71. cell-free LANA-H2A/H2B peptide, fluorescence polarization. inhibition, % (test concentration not listed); in the data active means inhibition mostly above about 10%, no sharp cut-off; inactive means mostly below about 6.7%
PRMT1 FP inh: blocks human protein arginine methyltransferase 1; recombinant PRMT1, activity-based probe fluorescence polarization; Q99873; inhibition, % at 2.79 µM; hit rate 1.3% among 370,000;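 active means inhibition above about 21% made by adding two undisclosed values, limit read from the data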
Target sequence (Q99873 whole entry, looked up): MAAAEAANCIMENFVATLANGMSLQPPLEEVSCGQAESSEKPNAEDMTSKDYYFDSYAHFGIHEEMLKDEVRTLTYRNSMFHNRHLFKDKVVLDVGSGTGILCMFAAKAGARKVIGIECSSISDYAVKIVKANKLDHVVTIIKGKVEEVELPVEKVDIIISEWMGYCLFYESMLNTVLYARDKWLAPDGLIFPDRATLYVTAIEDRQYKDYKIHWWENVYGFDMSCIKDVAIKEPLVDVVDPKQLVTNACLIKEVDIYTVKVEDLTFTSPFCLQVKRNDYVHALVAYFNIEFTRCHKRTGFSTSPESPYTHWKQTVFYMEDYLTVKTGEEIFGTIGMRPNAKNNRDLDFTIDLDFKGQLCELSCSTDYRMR
Rtt109 Vps75: blocks Candida albicans Rtt109/Vps75 acetyltransferase activity. purified Rtt109/Vps75, ThioGlo CoA-SH fluorescence, 4 h. inhibition, % at 34.9 µM. hit rate 0.16% among 330,000. AID 540336;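 active means inhibition of at least 50% in every replicate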
* = called active by the depositor; ? = inconclusive; nt = not tested or not shown. Only some compounds are listed: those with a hit (about 5.9% of all), similar ones and a draw of the others.

SMILES	ALR H2O2 inh	rCAG binder	ABHD5-PLIN5 inh	LANA-H2A inh	PRMT1 FP inh	Rtt109 Vps75
O=C1NC(=O)/C(=C/c2ccc(O)cc2)S1	99*	-2	4	-11	1	14
COC(=O)C1=CC[C@@H](NC(=O)OC(C)(C)C)[C@H](O)[C@H]1O[Si](C)(C)C(C)(C)C	nt	nt	nt	nt	0	nt
C[C@@H]1CN([C@@H](C)CO)C(=O)CCCn2nncc2CO[C@@H]1CN(C)S(=O)(=O)c1cccc(F)c1	nt	1	4	nt	1	nt
O=C(Nc1c(-c2ccc(F)cc2)nc2ncccn12)c1ccccc1	nt	7	nt	nt	2	nt
CCOC(=O)c1ccc(NC(=S)Nc2ccc3[nH]c(=O)[nH]c3c2)cc1	80*	3	-2	0	11	4
O=S(=O)(c1ccc(NC(=S)N2CCOCC2)cc1)N1CCCCC1	nt	3	2	nt	2	nt
O=C(Nc1ccc(O)cc1)c1ccc(C(=O)c2ccccc2)o1	97*	0	1	-7	-1	-3
COc1ccc(-n2c(SCc3cccnc3)nc3c(c2=O)SCC3)cc1OC	nt	3	-3	nt	0	3
CCN(CC)c1ccc(/C=C(/C#N)C(=O)NC(C)C)o1	99*	-60	10	-54	-60	3
N#CC1=C(N)SC(N)=C(C#N)C1c1ccnc2ccccc12	-25	13	-10	5	43*	7
CCCCOc1ccc(C(=O)NC2CCCCN(Cc3cccc(Cl)c3)C2=O)cc1 (centres undefined)	nt	5	nt	nt	1	nt
Cc1ccsc1/C=N\NC(=O)c1cc(C(C)(C)C)[nH]n1	89*	-2	-1	-2	3	14
CCn1c(-c2csc(C(C)C)c2)n[nH]c1=S	56	3	-4	8	4	-2
O=C(C(=O)c1ccc(O)cc1)c1ccccc1	-4	3	-2	4	-1	nt
O=[N+]([O-])c1ccccc1C1Nc2cccc3cccc(c23)N1	-19	19	13	-3	29*	12
CCc1cc2c(Nc3ccc(O)cc3)nc(C)nc2s1	100*	-2	0	-1	0	8
COc1ccc(C2CC(c3ccccc3)=NN2c2ccc(S(N)(=O)=O)cc2)cc1OC (centres undefined)	-17	10	4	5	-3	-141
O=C(O)c1ccccc1CSC1=NCCS1	98*	9	-4	-6	21*	-243
CCCCNC(=O)C1(C(C)=O)CC(C(=O)OCC)=NO1 (centres undefined)	nt	0	nt	nt	-3	nt
Cc1ccnc(NS(=O)(=O)c2ccc(NS(=O)(=O)c3cc(Cl)ccc3Cl)cc2)n1	9	8	-3	14*	3	-1
CCCCCC(=O)N/N=C/c1cc(Br)c(O)c(OC)c1	99*	5	1	3	3	-7
C/C(=N\Nc1nc2ccccc2c(=O)n1O)c1ccco1	-12	7	-3	-1	36*	-1
O=C(NC(=S)Nc1ccc(Oc2ccccc2)cc1)c1ccc(Cl)cc1	-14	5	6	-9	1	55*
CCN1C(=O)[C@H]2[C@H]3CN=C(SCc4ccccc4)N3[C@@](CC)(C(=O)OC)[C@H]2C1=O	nt	0	9	nt	-1	-7
O=C1CCCC/C1=N\Nc1ccc(OCc2ccccc2)cc1	99*	2	5	3	4	nt
SMILES	ALR H2O2 inh	rCAG binder	ABHD5-PLIN5 inh	LANA-H2A inh	PRMT1 FP inh	Rtt109 Vps75
O=C(CNC(=O)c1ccccc1)NCCc1ccc(O)c(O)c1	nt	6	0	13	25*	-4
COC(=O)[C@]12C[C@H](CC(=O)N3CCCC3)C(=O)N(Cc3ccccc3)C1=C[C@H](COCc1ccccc1)O[C@@H]2C	nt	3	nt	nt	1	nt
COC(=O)CSc1nc(-c2ccccc2)cc(-c2ccco2)c1C#N	95*	9	-1	-7	-1	-1
O=C(c1[nH]c(C(F)(F)F)nc1-c1ccccc1)N1CCc2c([nH]c3ccccc23)C1	nt	18	11	nt	3	nt
Cc1cccc2nc(-c3ccco3)c(Nc3ccc4c(c3)OCO4)n12	99*	-5	4	-2	14	11
CCc1ccc2oc(=O)cc(CN3CCC(C)CC3)c2c1	-13	-2	5	21*	-1	3
O=C(O)CCCNc1cc(N2CCC3(CC2)OCCO3)c2noc3c2c1C(=O)c1ccccc1-3	65	nt	nt	38*	nt	nt
CN(C)CCN(C(=O)C1CCN(S(=O)(=O)c2cccs2)CC1)c1nc2ccccc2s1	-12	0	10	4	-5	-7
COc1cc(C(=O)NC2CCCCN(Cc3cccc(C(F)(F)F)c3)C2=O)cc(OC)c1OC (centres undefined)	nt	2	nt	nt	-1	nt
Clc1cccc(Cl)c1C1Nc2cccc3cccc(c23)N1	-20	20	21	1	31*	-1
NC(=O)c1c(NC(=O)CSc2nnc(Cc3ccccc3)n2Cc2ccco2)sc2c1CCC2	87*	4	-5	-3	1	2
CCOc1cc(C(=S)N2CCCC2)ccc1OCc1ccccc1	-15	-3	9	9.2*	-3	5
COc1cccc(C(=O)N[C@H](C(=O)N2CCC[C@H]2C(=O)NCCc2ccccc2Cl)C(C)C)c1	nt	-2	nt	nt	-2	nt
CCn1c(=O)cc(N2CCOCC2)[nH]c1=O	1	0	-1	4	1	-1
COc1ccc(/C=N/NC(=O)C(=O)Nc2ccccn2)cc1OC	nt	0	-2	3	1	-1
CCc1ccc(NC(=O)/C(C#N)=C/c2ccncc2)cc1	?	2	-6	2	1	-3
COc1ccc(OC)c(-c2c3cc(O)c(=O)cc-3oc3cc(O)c(O)cc23)c1	80*	nt	16	nt	nt	0
COc1cc(C(=O)NNC(=S)NC(=O)c2ccc(Cl)cc2)cc(OC)c1OC	96*	16	-2	1	6	4
O=C1NC(=O)C(=Cc2ccc(Cl)c(Cl)c2)S1	nt	34	2	nt	1	-1
Cc1ccc(C)c(OCC(O)CN2CCC(CN3C(=O)c4cccc5cccc(c45)C3=O)CC2)c1 (centres undefined)	-8	2	9	0	2	-4
O=C(CCCc1c[nH]c2ccccc12)NCc1cccs1	90*	-5	2	6	0	-8
COc1cccc(C(=O)n2ccc3ccc(-c4ccc5ccn(Cc6ccc(C#N)cc6)c5c4)cc32)c1	nt	24	nt	nt	6	nt
